Compounds without any hit were thinned out: in the full panel of roughly 79,000, 15% have a hit. Activity calls are given as the source filed them. No stated cut-off is given here; in the data, active means growth inhibition above about 70%; inactive means the rest.
Experiments:
[1] = NCI Yeast Anticancer Drug Screen. Data for the rad50 strain (AID 155);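 further: 0% = growth of vehicle-only cultures of the same strain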; details: S. cerevisiae rad50 strain growth inhibition; at 50.0 µM; active compounds read high
Summary of the method: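 Genetically altered yeast (DNA repair pathway); compound treatment; growth inhibition vs vehicle ctrl.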

[2] = NCI Yeast Anticancer Drug Screen. Data for the mec2-1 strain (AID 157); details: S. cerevisiae mec2-1 strain, at 50.0 µM, active compounds read high
Summary of the method: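 Compounds were applied to mec2-1 yeast cells. Their growth was then compared with that of vehicle-treated cultures to give growth inhibition.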

[3] = NCI Yeast Anticancer Drug Screen. Data for the sgs1 mgt1 strain (AID 161);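 further: 0% = growth of cultures given vehicle only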; details: S. cerevisiae sgs1 mgt1 strain, at 50.0 µM, active compounds read high
Summary of the method: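 Percent growth inhibition was derived by comparing compound-exposed mutant yeast with vehicle-exposed cultures. The strain carries alterations in DNA damage repair.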

[4] = NCI Yeast Anticancer Drug Screen. Data for the cln2 rad14 strain (AID 165);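 further: 0% = growth equal to vehicle treated cultures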; details: S. cerevisiae cln2 rad14 strain, at 50.0 µM, active compounds read high
Summary of the method: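 Strain: cln2 rad14 yeast, altered in cell cycle control and DNA damage repair. Read-out: growth inhibition vs vehicle.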

[5] = NCI Yeast Anticancer Drug Screen. Data for the bub3 strain (AID 167); details: S. cerevisiae bub3 mutant strain, at 50.0 µM, active compounds read high
Summary of the method: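 Yeast carrying a defined mutation is treated with each compound, and growth is compared with that of vehicle-exposed cells to give inhibition.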

[6] = NCI Yeast Anticancer Drug Screen. Data for the mlh1 rad18 strain (AID 175); details: S. cerevisiae mlh1 rad18 strain growth inhibition; at 50.0 µM; active compounds read high
Summary of the method: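 A repair-deficient yeast strain is exposed to test compound, and growth is scored relative to vehicle-treated controls.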

Measured: growth inhibition

COc1ccc(-c2c(C(C)=O)c(C)n(C3OC(CO)C(O)C(O)C3O)c(=S)c2C#N)cc1 (stereo not drawn)
inactive: [1] 15.9% | [2] 34.2% | [3] 31.8% | [4] 34% | [5] 26.2% | [6] 49%

Cc1ccc(N=Nc2c(C)nn(C(=S)S)c2C)cc1
inactive: [2] 39.4% | [4] 35.8%
active: [1] 71.9% | [3] 90% | [5] 83.3% | [6] 96.2%

CC/C(=N/NC(N)=O)C1C=COC=C1
inactive: [1] -5.75% | [2] 2% | [3] -0.1% | [4] -6.8% | [5] -11.8% | [6] 1.2%

COc1ccc(-c2c(C(=O)O)cc(O)c3c(OC)c(OC)c(OC)cc23)cc1OC
inactive: [1] -2.8% | [2] 4% | [3] -17.6% | [4] -9.2% | [5] 2.7% | [6] 32.5%

CC(C)=C(CO)CCC(C)C
inactive: [1] -9.3% | [2] -22.9% | [3] -10.4% | [4] 16.9% | [5] 6.65% | [6] -0.05%

O=C(O)C(CCOc1ccccc1)(CCc1ccccc1)C(=O)O
inactive: [1] 4.1% | [2] -10.8% | [3] 5.7% | [4] -58.5% | [5] -8.1% | [6] -13.4%

Cn1c(=O)n(C2OC(CO)C(O)C2O)c2ncnc(N)c21 (stereo not drawn)
inactive: [1] 8.9% | [2] 0.55% | [3] -5.8% | [4] -43.1% | [5] -2.9% | [6] 4.65%

Cc1ccc(S(=O)(=O)N/N=C2/CCCOC2)cc1
inactive: [1] 16.1% | [2] 4.15% | [3] 59.6% | [4] 32.5% | [5] 24.2% | [6] 38%

O=C1/C(=C/c2ccc(Cl)cc2)Oc2ccccc21
inactive: [1] -31.4% | [2] -7.05% | [3] -18.9% | [4] 1.4% | [5] -8.1% | [6] -19.6%

NC(=O)NC=O
inactive: [1] 10.8% | [2] -3.95% | [3] 14.7% | [4] 1.25% | [5] -14.6% | [6] 14.3%

[Cl][Pt+2][Cl].[NH-]CC1(C[NH-])CCC1
inactive: [1] 1.1% | [2] 1.5% | [3] 9.2% | [4] 9% | [5] -18.9% | [6] -40%

O=C(COc1ccccc1)Nc1cccc2ccccc12
inactive: [1] 4.5% | [2] 24.5% | [3] 6.6% | [4] -3.7% | [5] 10.4% | [6] 29.2%

CCOC(=O)C(Cc1cccc2ccccc12)(NC(C)=O)C(=O)OCC
inactive: [1] -7.5% | [2] -4.55% | [3] -5.95% | [4] -31.9% | [5] 16.5% | [6] -14.8%

Cc1ccc(/C=N/NC(=O)c2ccccc2NC(=O)c2ccccc2)cc1
active: [2] 80.6% | [3] 85.4% | [5] 70.8%
inactive: [1] 57.4% | [4] 62% | [6] 69.8%

CCCC(=O)CC(C)C(=O)C(=O)NC12CC3CC(CC(C3)C1)C2 (stereo not drawn)
inactive: [1] 14.6% | [2] 8.35% | [3] 13.4% | [4] 20.2% | [5] 4.4% | [6] 30.3%

N#CC1(NC2CCCCC2)CCN(Cc2ccccc2)CC1
inactive: [1] -5.5% | [2] -11.9% | [3] -6.1% | [4] 4.1% | [5] -7.5% | [6] -1.75%

COc1cc(S(N)(=O)=O)c(OC)cc1N
inactive: [1] 21.1% | [2] -28.2% | [3] -11.4% | [4] 8.8% | [5] -5.6% | [6] -10.1%

Cc1cc(O)c(/C=N/C(=O)NN)c(=O)o1
inactive: [1] -40.6% | [2] -11.1% | [3] -20.1% | [4] -22.4% | [5] -22.5% | [6] -42.5%

CNC1C(CO)OC(n2cnc3c(=O)[nH]cnc32)C1O (stereo not drawn)
inactive: [1] 12.2% | [2] -6.45% | [3] -11.4% | [4] -9.1% | [5] -9.2% | [6] 13.6%

O=C(Cl)/C=C/c1ccccc1
inactive: [1] 37.1% | [2] 15.5% | [3] 27.9% | [4] -29.1% | [5] 23.9% | [6] 34.9%

Cc1cc(C)c2c(c1)C(=O)c1ccccc1C2=O
inactive: [1] 42.6% | [2] 47.1% | [3] 47.4% | [4] 38% | [5] 30.9% | [6] 58.8%

COc1ccc(-c2cn3c(nc4ccccc43)c(C)n2)cc1
inactive: [1] -4.8% | [2] -3.15% | [3] 16.6% | [4] -17.9% | [5] 21% | [6] -11.3%

CC1=CC[C@@H](Br)C(C)(C)[C@]12CC[C@]1(C)O[C@@H]1C2
inactive: [1] 3.15% | [2] -33.6% | [3] -12.6% | [4] 2.55% | [5] -23.6% | [6] -13.6%

COc1cc(C2C(Cl)C(=O)N2NC(=O)c2ccc(N)cc2)cc(Br)c1O (stereo not drawn)
inactive: [1] 16.3% | [2] 0.95% | [3] 4.05% | [4] -38% | [5] 5.85% | [6] -11.2%

Cn1c(=O)c2[nH]c(Br)nc2n(C)c1=O
inactive: [1] -12% | [2] -13.4% | [3] 5.4% | [4] -4.25% | [5] 13.3% | [6] -12.2%

O=C(Nc1cc(Cl)ccc1Cl)Oc1ccc(Cl)cc1C(=O)c1ccccc1
inactive: [1] -45% | [2] -10.4% | [3] -37.8% | [4] -16.8% | [5] -35.4% | [6] -56.9%

Cc1ccc(Cc2cc(=O)[nH]c(=S)[nH]2)cc1
inactive: [1] -1.05% | [2] 4.05% | [3] -6.15% | [4] -26.9% | [5] -11.6% | [6] -3.35%

CCCCCCCCCCCCCCCCCC(=O)N/N=C/c1ccccc1OC
inactive: [1] 7.05% | [2] 11.9% | [3] 9.25% | [4] -1.6% | [5] -2.05% | [6] 28.1%

CC(=O)n1c2ccccc2c2nc3ccccc3nc21
inactive: [1] 0.3% | [2] 10.4% | [3] 11.9% | [4] -30.9% | [5] -19.6% | [6] -14.1%

O=C(O)C1C2OC3C(OC(=O)C31)C2Cl (stereo not drawn)
inactive: [1] -4.5% | [2] 6% | [3] 9.85% | [4] -14.3% | [5] -6.5% | [6] -12.3%

COc1ccc(/C=C/C(=O)C(C)(CN(C)C)CN(C)C)cc1
inactive: [1] 0.95% | [2] -13.8% | [3] 4.95% | [4] 6.85% | [5] -11.2% | [6] 11.8%

COc1c(C(=O)O)ccc(C(=O)NCCCCCN(O)C(=O)CCC(=O)NCCCCCN(O)C(=O)CCC(=O)NCCCCCN(O)C(C)=O)c1OC
inactive: [1] -7.25% | [2] 4.25% | [3] -5.35% | [4] -24.9% | [5] -0.6% | [6] -28.4%

N#CCCN(CCC#N)Cc1ccc2c(O)c(CN(CCC#N)CCC#N)ccc2c1O
inactive: [1] 23.8% | [2] 7.35% | [3] 3.35% | [4] -1.65% | [5] -0.15% | [6] 3.65%

OCC(O)C(O)C(O)C(O)CN=Cc1ccccc1O (stereo not drawn)
inactive: [1] -19.8% | [2] 7.9% | [3] -10.7% | [4] 2.8% | [5] -19.6% | [6] -4.45%

O=C(CC(=O)N(C(=O)c1ccccc1)c1ccc(Cl)cc1)N/N=C\c1ccccc1O
inactive: [1] 1.35% | [2] -5.4% | [3] 5.45% | [4] -1.85% | [5] 19.9% | [6] -15.4%

CC(=C/c1ccccc1)/C=C1/SC(=S)N(C=C2C(=O)NC(=O)NC2=O)C1=O
inactive: [1] 54.9% | [2] 54.1% | [3] 32.4% | [4] 50.2% | [5] 50.5% | [6] 43.2%

CSc1nc(N)cc(Cl)n1
inactive: [1] 7.75% | [2] -25.5% | [3] -12.4% | [4] 5.85% | [5] -1.9% | [6] -9.7%

COc1cc(OC)c(C(=O)c2ccccc2N)c(OC)c1
inactive: [1] -3.2% | [2] -0.35% | [3] -1.5% | [4] 6.55% | [5] -8.45% | [6] 9.4%
